# Measured values taken from the supplement of paper PMC7411054.
# Structures can show the parent of a compound that is named as a salt. A number with no mark means an inactive call.
# System: HepG2-CANX-COX4
# Assay: phenotypically active (imaging signature differs from DMSO and reproducible) at any of 0.3-9 uM (binary (1 = active, 0 = inactive)); higher = active
# Conditions: treatment time: 24 h
# Summary of the method: (§1)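 Phenotypic activity depended on meeting both a deviation and a reproducibility criterion. The fifteen gene-edited A549, HepG2 and WPMY1 reporter lines were treated at 0.3, 1, 3 or 9 µM for 24 h, four wells each, then imaged live with features normalised to solvent control wells. Deviation required ≥3 of 4 wells past the 95th percentile of control Euclidean distances, and reproducibility a median replicate Pearson correlation above the 95th percentile of non-replicates.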
row,Compound,phenotypically active
1,O=P(O)(O)C(O)(Cc1cccnc1)P(=O)(O)O [risedronate],0
2,O=C(CCc1ccc(O)cc1)c1c(O)cc(O)cc1O[C@@H]1O[C@H](CO)[C@@H](O)[C@H](O)[C@H]1O [Phloridzin],0
3,CC(C)NCCCC1(C(N)=O)c2ccccc2-c2ccccc21 [indecainide],0
4,COc1c2occc2cc2ccc(=O)oc12 [methoxsalen],0
5,CC(=O)N[C@@H](CC(=O)O)C(=O)N[C@@H](CCC(=O)O)C(=O)O [Spaglumic acid],0
6,OCC(CO)N[C@H]1C[C@](O)(CO)[C@@H](O)[C@H](O)[C@H]1O [Voglibose],0
7,CCOc1ccccc1OCCN[C@H](C)Cc1ccc(OC)c(S(N)(=O)=O)c1 [tamsulosin],0
8,O=C1NC(=O)/C(=C\c2cccc(C(F)(F)F)c2)S1,0
9,NS(=O)(=O)c1cc(Cl)c(Cl)c(S(N)(=O)=O)c1 [diclofenamide],0
10,CN1CCN2c3ncccc3Cc3ccccc3C2C1 (stereo not drawn) [Mirtazapine],0
11,O=C1N(c2ccccc2)c2ccccc2C1(Cc1ccncc1)Cc1ccncc1 [linopirdine],0
12,C[C@H]1[C@H](C)CC[C@]2(C(=O)O)CC[C@]3(C)C(=CC[C@@H]4[C@@]5(C)CC[C@H](O)C(C)(C)[C@@H]5CC[C@]43C)[C@H]12 [Ursolic acid],0
13,CCOC(=O)[C@H](CCc1ccccc1)N[C@@H](C)C(=O)N1Cc2ccccc2C[C@H]1C(=O)O [quinapril],0
14,CC1(C)CCC(C)(C)c2cc(C3(c4ccc(C(=O)O)cc4)OCCO3)ccc21,0
15,CCCCCCCCCN1C[C@H](O)[C@@H](O)[C@H](O)[C@H]1CO [N-Nonyldeoxynojirimycin],0
16,CC(=O)O[C@H]1C[C@@H]2CC[C@@H]3[C@H](CC[C@@]4(C)[C@H]3C[C@H]([N+]3(C)CCCCC3)[C@@H]4OC(C)=O)[C@@]2(C)C[C@@H]1N1CCCCC1 [vecuronium],0
17,O=C(O)c1cc(/N=N/c2ccc(O)c(C(=O)O)c2)ccc1O [olsalazine],0
18,CCOC(=O)[C@H](CCc1ccccc1)N[C@H]1CCc2ccccc2N(CC(=O)O)C1=O [benazepril],0
19,O=C(c1ccccc1)c1ccc2n1CCC2C(=O)O (stereo not drawn) [ketorolac],0
20,CN1C(=O)CC[C@H]1c1cccnc1 [(-)-Cotinine],0

row,Compound,phenotypically active
1,CN1C(=O)OC(C)(C)C1=O [trimethadione],0
2,CCC(=C(CC)c1ccc(O)cc1)c1ccc(O)cc1 (stereo in doubt) [diethylstilbestrol],0
3,CCOc1cc(CC(=O)N[C@@H](CC(C)C)c2ccccc2N2CCCCC2)ccc1C(=O)O [repaglinide],0
4,O=C(Cn1ccnc1[N+](=O)[O-])NCc1ccccc1 [benznidazole],0
5,CCCc1nn(C)c2c(=O)[nH]c(-c3cc(S(=O)(=O)N4CCN(C)CC4)ccc3OCC)nc12 [Sildenafil citrate],0
6,CCN(CC)CC(=O)Nc1c(C)cccc1C [lidocaine],0
7,COc1ccc([C@@H]2Sc3ccccc3N(CCN(C)C)C(=O)[C@@H]2OC(C)=O)cc1 [diltiazem],0
8,COc1ccc(CCN(C)CCCN2CCc3cc(OC)c(OC)cc3CC2=O)cc1OC [zatebradine],0
9,CC(C)NCC(O)c1ccc(O)c(O)c1 (stereo not drawn) [Isoproterenol hydrochloride],0
10,O=C(O)c1ccc(O)c2ncccc12,0
11,NCCCC[C@H](N[C@@H](CCc1ccccc1)C(=O)O)C(=O)N1CCC[C@H]1C(=O)O [lisinopril],0
12,C#C[C@]1(O)CC[C@H]2[C@@H]3CCc4cc(OC5CCCC5)ccc4[C@H]3CC[C@@]21C [quinestrol],0
13,O=C(NCc1ccccn1)Nc1nnc(-c2ccco2)o1,0
14,O=C1c2ccccc2C(Cc2ccncc2)(Cc2ccncc2)c2ccccc21,0
15,CCOC(=O)C(C)(C)Oc1ccc(Cl)cc1 [Clofibrate],0
16,CC(C)(Sc1ccc(CCN(CCCCC2CCCCC2)C(=O)NC2CCCCC2)cc1)C(=O)O,0
17,O=c1[nH]cnc2c1ncn2[C@H]1CC[C@@H](CO)O1 [Didanosine],0
18,CC(c1cc2ccccc2s1)N(O)C(N)=O (stereo not drawn) [zileuton],0
19,COc1ccc2[nH]c(S(=O)Cc3ncc(C)c(OC)c3C)nc2c1 (stereo not drawn) [omeprazole],0

# System: HepG2-GM130-SQSTM1
# Assay: as above
# Conditions: treatment time: 24 h
# Summary of the method: as §1
row,Compound,phenotypically active
1,O=P(O)(O)C(O)(Cc1cccnc1)P(=O)(O)O [risedronate],0
2,O=C(CCc1ccc(O)cc1)c1c(O)cc(O)cc1O[C@@H]1O[C@H](CO)[C@@H](O)[C@H](O)[C@H]1O [Phloridzin],0
3,CC(C)NCCCC1(C(N)=O)c2ccccc2-c2ccccc21 [indecainide],0
4,COc1c2occc2cc2ccc(=O)oc12 [methoxsalen],0
5,CC(=O)N[C@@H](CC(=O)O)C(=O)N[C@@H](CCC(=O)O)C(=O)O [Spaglumic acid],0
6,OCC(CO)N[C@H]1C[C@](O)(CO)[C@@H](O)[C@H](O)[C@H]1O [Voglibose],0
7,CCOc1ccccc1OCCN[C@H](C)Cc1ccc(OC)c(S(N)(=O)=O)c1 [tamsulosin],0
8,O=C1NC(=O)/C(=C\c2cccc(C(F)(F)F)c2)S1,0
9,NS(=O)(=O)c1cc(Cl)c(Cl)c(S(N)(=O)=O)c1 [diclofenamide],0
10,CN1CCN2c3ncccc3Cc3ccccc3C2C1 (stereo not drawn) [Mirtazapine],0
11,O=C1N(c2ccccc2)c2ccccc2C1(Cc1ccncc1)Cc1ccncc1 [linopirdine],0
12,C[C@H]1[C@H](C)CC[C@]2(C(=O)O)CC[C@]3(C)C(=CC[C@@H]4[C@@]5(C)CC[C@H](O)C(C)(C)[C@@H]5CC[C@]43C)[C@H]12 [Ursolic acid],0
13,CCOC(=O)[C@H](CCc1ccccc1)N[C@@H](C)C(=O)N1Cc2ccccc2C[C@H]1C(=O)O [quinapril],0
14,CC1(C)CCC(C)(C)c2cc(C3(c4ccc(C(=O)O)cc4)OCCO3)ccc21,0
15,CCCCCCCCCN1C[C@H](O)[C@@H](O)[C@H](O)[C@H]1CO [N-Nonyldeoxynojirimycin],0
16,CC(=O)O[C@H]1C[C@@H]2CC[C@@H]3[C@H](CC[C@@]4(C)[C@H]3C[C@H]([N+]3(C)CCCCC3)[C@@H]4OC(C)=O)[C@@]2(C)C[C@@H]1N1CCCCC1 [vecuronium],0
17,O=C(O)c1cc(/N=N/c2ccc(O)c(C(=O)O)c2)ccc1O [olsalazine],0
18,CCOC(=O)[C@H](CCc1ccccc1)N[C@H]1CCc2ccccc2N(CC(=O)O)C1=O [benazepril],0
19,O=C(c1ccccc1)c1ccc2n1CCC2C(=O)O (stereo not drawn) [ketorolac],0
20,CN1C(=O)CC[C@H]1c1cccnc1 [(-)-Cotinine],0

row,Compound,phenotypically active
1,CN1C(=O)OC(C)(C)C1=O [trimethadione],0
2,CCC(=C(CC)c1ccc(O)cc1)c1ccc(O)cc1 (stereo in doubt) [diethylstilbestrol],0
3,CCOc1cc(CC(=O)N[C@@H](CC(C)C)c2ccccc2N2CCCCC2)ccc1C(=O)O [repaglinide],0
4,O=C(Cn1ccnc1[N+](=O)[O-])NCc1ccccc1 [benznidazole],0
5,CCCc1nn(C)c2c(=O)[nH]c(-c3cc(S(=O)(=O)N4CCN(C)CC4)ccc3OCC)nc12 [Sildenafil citrate],0
6,CCN(CC)CC(=O)Nc1c(C)cccc1C [lidocaine],0
7,COc1ccc([C@@H]2Sc3ccccc3N(CCN(C)C)C(=O)[C@@H]2OC(C)=O)cc1 [diltiazem],0
8,COc1ccc(CCN(C)CCCN2CCc3cc(OC)c(OC)cc3CC2=O)cc1OC [zatebradine],0
9,CC(C)NCC(O)c1ccc(O)c(O)c1 (stereo not drawn) [Isoproterenol hydrochloride],0
10,O=C(O)c1ccc(O)c2ncccc12,0
11,NCCCC[C@H](N[C@@H](CCc1ccccc1)C(=O)O)C(=O)N1CCC[C@H]1C(=O)O [lisinopril],0
12,C#C[C@]1(O)CC[C@H]2[C@@H]3CCc4cc(OC5CCCC5)ccc4[C@H]3CC[C@@]21C [quinestrol],0
13,O=C(NCc1ccccn1)Nc1nnc(-c2ccco2)o1,0
14,O=C1c2ccccc2C(Cc2ccncc2)(Cc2ccncc2)c2ccccc21,0
15,CCOC(=O)C(C)(C)Oc1ccc(Cl)cc1 [Clofibrate],0
16,CC(C)(Sc1ccc(CCN(CCCCC2CCCCC2)C(=O)NC2CCCCC2)cc1)C(=O)O,0
17,O=c1[nH]cnc2c1ncn2[C@H]1CC[C@@H](CO)O1 [Didanosine],0
18,CC(c1cc2ccccc2s1)N(O)C(N)=O (stereo not drawn) [zileuton],0
19,COc1ccc2[nH]c(S(=O)Cc3ncc(C)c(OC)c3C)nc2c1 (stereo not drawn) [omeprazole],0
